# Test results: ChEMBL document CHEMBL1961873, “Compounds: GSK PKIS; Assays: Nanosyn kinase panel” (2012)
# How the values were obtained:
# [1] = target: MAP/microtubule affinity-regulating kinase 3 (Homo sapiens) (UniProt P27448); conditions: at 1 µM;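 also: reported values are averaged percent inhibition of MARK3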
# [2] = target: T1, MAP/microtubule affinity-regulating kinase 4 (Homo sapiens) (UniProt Q96L34); conditions: at 0.1 µM
# T1 sequence (whole entry): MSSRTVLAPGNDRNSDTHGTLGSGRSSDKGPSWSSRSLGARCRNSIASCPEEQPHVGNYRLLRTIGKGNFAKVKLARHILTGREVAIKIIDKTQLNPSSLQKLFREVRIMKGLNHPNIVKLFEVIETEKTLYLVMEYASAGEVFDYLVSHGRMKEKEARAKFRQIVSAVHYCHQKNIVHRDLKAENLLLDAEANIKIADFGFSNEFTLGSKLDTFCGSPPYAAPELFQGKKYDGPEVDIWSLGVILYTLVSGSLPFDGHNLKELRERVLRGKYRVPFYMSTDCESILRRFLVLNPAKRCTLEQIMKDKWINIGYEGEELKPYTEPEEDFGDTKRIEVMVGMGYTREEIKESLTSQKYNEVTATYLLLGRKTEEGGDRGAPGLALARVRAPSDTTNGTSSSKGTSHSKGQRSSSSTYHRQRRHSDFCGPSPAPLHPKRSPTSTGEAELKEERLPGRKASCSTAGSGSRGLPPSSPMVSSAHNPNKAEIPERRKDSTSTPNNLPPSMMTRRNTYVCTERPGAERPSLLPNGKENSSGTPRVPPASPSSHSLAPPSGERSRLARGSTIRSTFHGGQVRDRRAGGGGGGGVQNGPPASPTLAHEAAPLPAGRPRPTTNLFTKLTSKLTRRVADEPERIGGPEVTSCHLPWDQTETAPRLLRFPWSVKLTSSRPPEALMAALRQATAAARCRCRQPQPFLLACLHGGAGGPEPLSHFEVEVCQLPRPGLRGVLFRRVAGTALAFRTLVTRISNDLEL
# [3] = target: T1, MAP/microtubule affinity-regulating kinase 4 (Homo sapiens); conditions: at 1 µM
# [4] = target: Maternal embryonic leucine zipper kinase (Homo sapiens) (UniProt Q14680); conditions: at 0.1 µM
# Maternal embryonic leucine zipper kinase (Homo sapiens), sequence (Q14680 whole entry, looked up): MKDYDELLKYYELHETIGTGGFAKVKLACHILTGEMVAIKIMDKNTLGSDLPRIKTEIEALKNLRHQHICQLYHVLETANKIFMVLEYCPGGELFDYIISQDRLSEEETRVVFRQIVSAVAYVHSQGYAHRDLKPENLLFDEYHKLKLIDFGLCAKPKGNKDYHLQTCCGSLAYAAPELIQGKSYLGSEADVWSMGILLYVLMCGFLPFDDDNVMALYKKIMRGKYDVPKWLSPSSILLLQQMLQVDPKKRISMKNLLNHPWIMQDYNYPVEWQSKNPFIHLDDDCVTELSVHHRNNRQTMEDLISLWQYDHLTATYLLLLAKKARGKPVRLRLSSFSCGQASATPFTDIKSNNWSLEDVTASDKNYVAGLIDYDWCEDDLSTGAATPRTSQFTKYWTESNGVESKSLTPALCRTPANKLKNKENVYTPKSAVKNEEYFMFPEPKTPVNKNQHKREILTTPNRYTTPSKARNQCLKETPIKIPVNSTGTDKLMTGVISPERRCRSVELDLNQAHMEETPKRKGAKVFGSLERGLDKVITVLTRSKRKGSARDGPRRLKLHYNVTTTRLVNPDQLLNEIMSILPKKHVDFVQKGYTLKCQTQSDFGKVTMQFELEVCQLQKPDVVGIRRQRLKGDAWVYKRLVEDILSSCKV
# [5] = target: Maternal embryonic leucine zipper kinase (Homo sapiens) (UniProt Q14680); conditions: at 1 µM
# [6] = target: MAP kinase-interacting serine/threonine-protein kinase 1 (Homo sapiens) (UniProt Q9BUB5); conditions: at 0.1 µM
# MAP kinase-interacting serine/threonine-protein kinase 1 (Homo sapiens), sequence (Q9BUB5 whole entry, looked up): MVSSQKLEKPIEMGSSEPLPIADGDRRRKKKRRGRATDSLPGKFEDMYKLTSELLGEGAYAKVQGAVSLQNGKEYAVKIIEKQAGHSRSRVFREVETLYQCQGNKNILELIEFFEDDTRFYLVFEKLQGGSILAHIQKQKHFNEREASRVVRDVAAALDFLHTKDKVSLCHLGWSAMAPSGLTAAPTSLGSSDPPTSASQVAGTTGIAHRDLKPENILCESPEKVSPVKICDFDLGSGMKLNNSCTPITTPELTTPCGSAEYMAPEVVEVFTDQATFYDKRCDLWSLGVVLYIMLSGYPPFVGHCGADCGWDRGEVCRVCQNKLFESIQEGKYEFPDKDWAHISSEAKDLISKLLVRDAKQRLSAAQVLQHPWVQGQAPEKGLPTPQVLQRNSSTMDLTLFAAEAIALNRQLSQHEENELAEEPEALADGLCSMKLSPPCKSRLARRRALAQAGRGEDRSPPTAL
# [7] = target: MAP kinase-interacting serine/threonine-protein kinase 1 (Homo sapiens) (UniProt Q9BUB5); conditions: at 1 µM
# [8] = target: MAP kinase-interacting serine/threonine-protein kinase 2 (Homo sapiens) (UniProt Q9HBH9); conditions: at 0.1 µM
# MAP kinase-interacting serine/threonine-protein kinase 2 (Homo sapiens), sequence (Q9HBH9 whole entry, looked up): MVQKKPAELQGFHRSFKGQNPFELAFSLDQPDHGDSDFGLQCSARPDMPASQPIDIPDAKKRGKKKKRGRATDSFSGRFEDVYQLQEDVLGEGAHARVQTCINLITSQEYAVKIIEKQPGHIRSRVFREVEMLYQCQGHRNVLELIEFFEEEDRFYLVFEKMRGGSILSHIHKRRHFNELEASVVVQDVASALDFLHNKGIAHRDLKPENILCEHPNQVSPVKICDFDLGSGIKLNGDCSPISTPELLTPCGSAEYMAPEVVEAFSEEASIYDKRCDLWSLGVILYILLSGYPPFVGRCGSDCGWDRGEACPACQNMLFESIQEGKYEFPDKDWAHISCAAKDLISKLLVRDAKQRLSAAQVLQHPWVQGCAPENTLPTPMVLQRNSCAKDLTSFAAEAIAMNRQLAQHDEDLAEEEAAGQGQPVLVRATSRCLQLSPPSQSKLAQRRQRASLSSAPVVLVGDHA
# [9] = target: MAP kinase-interacting serine/threonine-protein kinase 2 (Homo sapiens) (UniProt Q9HBH9); conditions: at 1 µM
# [10] = target: Serine/threonine-protein kinase MARK2 (Homo sapiens) (UniProt Q7KZI7); conditions: at 0.1 µM;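 also: mean percent inhibition of PAR-1Balpha kinase activity, reported from the GSK PKIS screen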
# Serine/threonine-protein kinase MARK2 (Homo sapiens), sequence (Q7KZI7 whole entry): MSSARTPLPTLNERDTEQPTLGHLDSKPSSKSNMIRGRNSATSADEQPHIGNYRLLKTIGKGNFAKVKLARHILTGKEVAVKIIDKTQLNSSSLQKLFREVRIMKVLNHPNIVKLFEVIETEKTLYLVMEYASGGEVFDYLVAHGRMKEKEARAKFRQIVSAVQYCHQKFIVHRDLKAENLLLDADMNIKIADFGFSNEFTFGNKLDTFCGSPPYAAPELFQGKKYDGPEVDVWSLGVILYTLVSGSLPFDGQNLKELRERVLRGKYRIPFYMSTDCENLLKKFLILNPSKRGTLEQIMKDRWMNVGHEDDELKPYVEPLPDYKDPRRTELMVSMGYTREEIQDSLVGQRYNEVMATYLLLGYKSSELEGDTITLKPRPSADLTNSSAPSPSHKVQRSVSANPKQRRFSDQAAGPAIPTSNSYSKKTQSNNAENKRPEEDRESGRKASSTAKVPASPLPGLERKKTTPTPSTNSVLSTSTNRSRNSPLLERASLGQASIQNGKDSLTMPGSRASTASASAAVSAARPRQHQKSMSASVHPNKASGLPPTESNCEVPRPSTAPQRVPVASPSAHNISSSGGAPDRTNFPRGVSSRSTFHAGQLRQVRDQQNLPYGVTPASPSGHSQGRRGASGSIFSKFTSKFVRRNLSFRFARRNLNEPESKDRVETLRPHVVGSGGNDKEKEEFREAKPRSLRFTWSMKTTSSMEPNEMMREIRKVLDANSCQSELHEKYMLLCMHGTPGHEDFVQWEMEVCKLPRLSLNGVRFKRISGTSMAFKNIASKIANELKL
# MAP/microtubule affinity-regulating kinase 3 (Homo sapiens), sequence (P27448 whole entry, looked up): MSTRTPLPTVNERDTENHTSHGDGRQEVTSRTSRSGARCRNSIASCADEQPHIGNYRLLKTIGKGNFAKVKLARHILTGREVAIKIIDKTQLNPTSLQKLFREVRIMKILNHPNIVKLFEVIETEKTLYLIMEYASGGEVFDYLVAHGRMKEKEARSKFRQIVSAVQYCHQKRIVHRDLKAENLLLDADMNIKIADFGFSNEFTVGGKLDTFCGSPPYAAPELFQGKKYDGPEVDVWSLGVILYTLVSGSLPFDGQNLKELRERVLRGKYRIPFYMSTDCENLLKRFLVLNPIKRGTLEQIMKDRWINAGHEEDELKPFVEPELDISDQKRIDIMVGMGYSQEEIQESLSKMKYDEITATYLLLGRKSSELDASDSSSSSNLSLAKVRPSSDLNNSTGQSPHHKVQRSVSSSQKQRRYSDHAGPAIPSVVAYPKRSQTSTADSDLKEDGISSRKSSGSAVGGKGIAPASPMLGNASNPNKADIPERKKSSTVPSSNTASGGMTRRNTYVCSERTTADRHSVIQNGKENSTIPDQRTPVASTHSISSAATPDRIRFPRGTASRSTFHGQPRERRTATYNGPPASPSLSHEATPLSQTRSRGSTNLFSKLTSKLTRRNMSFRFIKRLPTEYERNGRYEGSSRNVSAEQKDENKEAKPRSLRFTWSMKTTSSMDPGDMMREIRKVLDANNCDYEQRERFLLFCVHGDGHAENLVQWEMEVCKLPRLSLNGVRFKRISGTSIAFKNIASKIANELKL
SMILES,inhibition [1],inhibition [2],inhibition [3],inhibition [4],inhibition [5],inhibition [6],inhibition [7],inhibition [8],inhibition [9],inhibition [10]
CCn1c(-c2nonc2N)nc2c(C#CC(C)(C)O)nc(OC[C@H](N)c3ccccc3)cc21,35.4%,1.25%,18.4%,17.7%,82.1%,1.77%,2.97%,3.54%,2.92%,1.39%
COc1cc(N2CCN(C(C)C)CC2)ccc1Nc1nc(Nc2ccc(F)cc2C(N)=O)c2cc[nH]c2n1,67.4%,4.23%,37.8%,18%,78.3%,0.9%,1.83%,1.81%,8.99%,5.75%
COc1cccc(-c2c[nH]c3c(N/N=C/c4ccncc4)ncnc23)c1,11.8%,1.97%,7.5%,0.82%,4.88%,15.4%,57.1%,11.8%,51.1%,0.99%
Cc1cccc2c1NC(=O)/C2=N\Nc1ccc(S(N)(=O)=O)cc1,2.38%,1.25%,2.15%,3.77%,2.1%,1.62%,2.53%,0.84%,1.26%,0.47%
CCN1CCC(CC(=O)Nc2n[nH]c3nnc(-c4cccc(F)c4F)cc23)CC1,2.57%,2.32%,2.11%,3.71%,2.39%,1.66%,2.05%,1.98%,2.98%,-2.03%
Cc1ccc(O)cc1Nc1ccnc2cc(-c3ccccn3)ccc12,10.8%,2.1%,3.98%,1.72%,3.79%,3.8%,6.21%,1.72%,4.94%,0.54%
Fc1ccc(-c2nn3ncccc3c2-c2ccnc(Nc3ccc4c(c3)OCCO4)n2)cc1,-0.42%,2.21%,2.65%,3.62%,9.58%,3.01%,4.06%,0.58%,-0.01%,-1.3%
CNC(=O)c1cc(-c2ccc(F)cc2)cc(-c2ccc(S(=O)(=O)N3CCCC3)cc2)c1N,2.91%,0.61%,1.19%,4.19%,3.17%,0.63%,0.76%,-0.84%,-0.59%,2.35%
CN1CCC(n2cnc(-c3ccc(F)cc3)c2-c2ccnc(N)n2)CC1,6.18%,0.14%,0.48%,2.15%,12.9%,8.32%,41.2%,3.66%,16.9%,-1.15%
CC(C)(CO)CNC(=O)c1ccc2c(c1)/C(=N/Nc1ccc(S(N)(=O)=O)cc1)C(=O)N2,36.6%,7.2%,42.6%,18.8%,72.7%,0.85%,3.37%,-0.26%,9.44%,3.29%
CCn1c(-c2nonc2N)nc2ccccc21,22.2%,1.04%,2.84%,1.29%,7.45%,1.93%,8.64%,0.78%,14.7%,-0.05%
CCc1nn2ncccc2c1-c1ccnc(NC2CC2)n1,3.36%,2.15%,2.34%,2.14%,5.08%,5.42%,17.9%,2.69%,8.83%,1.31%
COc1ccc2[nH]c3c4[nH]c5ccc(OC)cc5c4c4c(c3c2c1)C(=O)NC4=O,33.5%,3.93%,15.9%,22.3%,77.6%,6.39%,11.5%,8.34%,18.1%,1.57%
CCn1c(-c2nonc2N)nc2cnc(Oc3cccc(NC(=O)c4ccc(N(C)C)cc4)c3)cc21,12.2%,0.81%,3.87%,8.41%,44.2%,2.31%,11.5%,3.41%,27.8%,0.56%
COc1ccc(CNC(=O)c2ccc(-c3cc(-c4nnc(C)o4)ccc3C)cc2)cc1,0.99%,2.25%,1.91%,0.76%,1.99%,4.23%,9.25%,4.37%,8.59%,1.99%
CCN(CC)S(=O)(=O)c1ccc(OC)c(Nc2ncc(-c3ccccc3)o2)c1,18.7%,-1.02%,0.8%,-0.34%,7.01%,1.28%,5.6%,1.51%,2.53%,0.71%
CCCN1CCC(c2ccc(Nc3nc(Nc4cc(F)ccc4C(N)=O)c4cc[nH]c4n3)c(OC)c2)CC1,66.6%,7.27%,42.6%,21.7%,78.7%,5.57%,10.7%,3.26%,7.76%,7.99%

SMILES,inhibition [1],inhibition [2],inhibition [3],inhibition [4],inhibition [5],inhibition [6],inhibition [7],inhibition [8],inhibition [9],inhibition [10]
NC(=O)c1sc(-n2cnc3ccc(C(F)(F)F)cc32)cc1OCc1ccccc1Br,11.5%,1.2%,2.56%,2.87%,7.71%,2.89%,5.77%,1.04%,3.71%,-0.38%
COc1ccc(-c2cc3c(N)ncnc3o2)cc1,4.01%,0.16%,1.62%,-3.33%,-1.79%,0.35%,2%,0.74%,4.21%,-0.22%
CN(C)CCOc1ccc(-c2nc(-c3ccncc3)c(-c3ccc4c(c3)CC/C4=N\O)[nH]2)cc1,4.44%,0.44%,2.12%,1.61%,3.61%,1.3%,7.41%,1.42%,5.3%,1.34%
CCn1c(-c2nonc2N)nc2c(C#CC(C)(C)O)ncc(OC3CCNCC3)c21,77.7%,14%,62.1%,21.2%,76.4%,1.74%,2.25%,2.54%,2.87%,19.3%
N#Cc1c(NC(=O)CN2CCOCC2)sc2c1CCCC2,5.29%,1.24%,1.29%,3.07%,1.6%,3.42%,6.68%,1.2%,6.58%,1.3%
CC(C)COC(=O)c1ccc2c(c1)/C(=C/Nc1ccc(S(N)(=O)=O)cc1)C(=O)N2,88.7%,24.6%,77.5%,50.1%,93.2%,-1.01%,6.56%,1.73%,13.9%,25.9%
COc1cccc(-n2ncc3c(N/N=C/c4ccc(F)cc4)ncnc32)c1,6.87%,1.23%,2.4%,2.6%,5.51%,4.58%,17.5%,4.13%,13.3%,1.91%
O=C(O[C@H]1CN[C@H](C#Cc2cc3ncnc(Nc4ccc(Cc5ccccc5)cc4)c3s2)C1)N1CCOCC1,2.78%,1.7%,0.44%,0.46%,-1.31%,2.67%,7.67%,9.26%,48.1%,-0.11%
[O-][S+]1CCN(Cc2ccc(-c3ccc4ncnc(Nc5ccc(OCc6cccc(F)c6)c(Cl)c5)c4c3)o2)CC1,1.78%,3.49%,3.99%,7.16%,5.89%,2.71%,6.2%,1.46%,6.51%,2.19%
Fc1ccc(-c2cc(-c3c[nH]nc3-c3ccccn3)ccn2)cc1,0.81%,1.12%,1.84%,0.52%,7.4%,4.46%,10.4%,2.83%,6.06%,-3.26%
CC(=O)NCc1cccc(C#Cc2cncnc2Nc2ccc(OCc3cccc(F)c3)c(Cl)c2)c1,1.66%,2.33%,3.13%,0.79%,2.93%,3.79%,32.1%,2.64%,11.8%,0.37%
COc1cc2ncn(-c3cc(OCc4ccccc4C(F)(F)F)c(C(=O)N(C)C)s3)c2cc1OC,3.36%,-0.78%,0.92%,2.15%,1.97%,0.52%,3.31%,-0.13%,2.71%,-2.4%
COC(=O)Nc1nc2ccc(Oc3ccc(NC(=O)Nc4cccc(Cl)c4)cc3)cc2[nH]1,-0.32%,-0.16%,0.01%,1.24%,-2.93%,1.78%,4.14%,-1.23%,0.19%,-0.4%
COc1cc(/C=N/Nc2ncnc3[nH]ncc23)ccc1O,30.6%,1.99%,15.4%,15.3%,75.5%,4.69%,22.6%,3.33%,25.7%,4.08%
CCCN(CCS(C)(=O)=O)Cc1ccc(-c2ccc3ncnc(Nc4ccc(OCc5cccc(F)c5)c(Cl)c4)c3c2)o1,-0.4%,0.58%,-0.36%,3.57%,3.34%,3.79%,9.77%,2.98%,10.9%,-0.65%
COC(=O)Nc1nc2ccc(S(=O)(=O)c3ccc(NC(=O)Nc4cc(C(F)(F)F)ccc4F)cc3)cc2[nH]1,0.83%,1.2%,1.06%,1.64%,4.33%,1.27%,1.87%,1%,0.01%,-2.72%
COc1ccc(-c2oc3ncnc(N)c3c2-c2ccc(NC(=O)Nc3cc(C(F)(F)F)ccc3F)cc2)cc1,5.58%,1.52%,5.32%,4.39%,-9.28%,9.84%,46.6%,9.42%,56.3%,0.01%
